# Experimental data from PubChem BioAssay (NCATS).
# “And” between values parts separate entries of the source, which are not always exact repeats. Identical values can stand only once. Results filed as inconclusive are left out. The source made the active and inactive calls. Unless noted, calls come from the whole dose curve; as a rule, active = well fitted curve in either direction with a large enough effect (not every such curve was filed as active); inconclusive = small, poorly fitted or top-dose-only effect, or another doubt; inactive = flat fitted curve, though single readings scatter.
# Test system: not listed separately
# Experiment: NFAT Signaling Pathway (AID 444);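 note: carbachol stimulus at about its EC50 of 1 µM final; % is set by controls: 0 for no effect and ±100 for the full control effect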
# Settings: Jurkat NFAT-bla M1, carbachol, beta-lactamase ratio, 5 h; at 17.2 µM (top of the series)
# How it was run: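 Jurkat cells carrying an NFAT-driven β-lactamase reporter and co-transfected muscarinic M1 receptor were treated with compound plus carbachol (1 uM final, an EC50 level) for 5 h at 37 °C. CCF4 loading followed for 1 h at RT; 460/530 nm ratio gave %activity.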
row,Compound,"activity change, negative = inhibition"
1,CCn1cc(C(=O)O)c(=O)c2cnc(N3CCCC3)nc21,5.83% (inactive)
2,O=C1OC(c2ccc(O)cc2)(c2ccc(O)cc2)c2ccccc21,-4.2% (inactive)
3,CN1CCC(=C2c3ccccc3Sc3ccccc32)CC1,-31.6% (active)
4,Cc1cccc(C)c1NC(=O)CN1CCN(CCCC(c2ccc(F)cc2)c2ccc(F)cc2)CC1,5.94% (inactive)

# Test system: not listed separately
# Experiment: Stat Signaling Pathway (AID 446);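 note: ME-180 cervical cancer cells given 40 pM IL-6 alongside compound; SIE-controlled beta-lactamase reporter measured as 460/530 nm FRET emission ratio; % is set by controls: 0 for no effect and ±100 for the full control effect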
# Settings: ME-180 SIE beta-lactamase reporter, IL-6 stimulated, 5 h; at 17.2 µM (top of the series)
# How it was run: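 Screening format detects activators and inhibitors alike: ME-180 SIE-bla cells stimulated at 40 pM IL-6 for 5 hrs with compound, then dual-emission beta-lactamase read at 405 nm excitation.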
row,Compound,"activity, negative = inhibition"
1,COc1ccc(CCN2CCC(Nc3nc4ccccc4n3Cc3ccc(F)cc3)CC2)cc1,-11% (inactive) and -15.4% (inactive)
2,C/C=C(/C(=C/C)c1ccc(O)cc1)c1ccc(O)cc1,-10.4% (inactive)
3,CCn1cc(C(=O)O)c(=O)c2cnc(N3CCCC3)nc21,2.28% (inactive)
4,O=C1OC(c2ccc(O)cc2)(c2ccc(O)cc2)c2ccccc21,-16.8% (inactive)
5,CCCCOc1ccc(OCCCN2CCOCC2)cc1,-0.87% (inactive) and 12.1% (inactive)
6,CN1CCC(=C2c3ccccc3Sc3ccccc32)CC1,-4.56% (inactive)
7,NC(=NCCCCCCN=C(N)/N=C(\N)Nc1ccc(Cl)cc1)/N=C(\N)Nc1ccc(Cl)cc1,-5.46% (inactive)
8,CCCCC(=O)O[C@]1(C(=O)CO)CC[C@H]2[C@@H]3CCC4=CC(=O)CC[C@]4(C)[C@H]3[C@@H](O)C[C@@]21C,-12.8% (inactive)
9,CC(=O)O[C@H]1C[C@@H]2CC[C@@H]3[C@H](CC[C@@]4(C)[C@H]3C[C@H]([N+]3(C)CCCCC3)[C@@H]4OC(C)=O)[C@@]2(C)C[C@@H]1[N+]1(C)CCCCC1,10.1% (inactive)
10,C[C@@H](CN(C)C)CN1c2ccccc2Sc2ccccc21,-7.27% (inactive)
11,c1ccc(-c2ccc(C(c3ccccc3)n3ccnc3)cc2)cc1 (centres undefined),-24.4% (inactive)
12,Cc1cccc(C)c1NC(=O)CN1CCN(CCCC(c2ccc(F)cc2)c2ccc(F)cc2)CC1,-20% (inactive)
13,CN(C)CCCOc1nn(Cc2ccccc2)c2ccccc12,-8.78% (inactive)
14,CCCCCCC[N+](CC)(CC)CCCCc1ccc(Cl)cc1,-5.02% (inactive)
15,CC(=O)c1ccc2c(c1)N(CCCN1CCC(CCO)CC1)c1ccccc1S2,9.61% (inactive)
16,CN(C)CCOc1ccccc1Cc1ccccc1,-3.49% (inactive)

# Target: Glucocorticoid receptor (Homo sapiens) (UniProt P04150)
# Sequence (P04150 whole entry, looked up): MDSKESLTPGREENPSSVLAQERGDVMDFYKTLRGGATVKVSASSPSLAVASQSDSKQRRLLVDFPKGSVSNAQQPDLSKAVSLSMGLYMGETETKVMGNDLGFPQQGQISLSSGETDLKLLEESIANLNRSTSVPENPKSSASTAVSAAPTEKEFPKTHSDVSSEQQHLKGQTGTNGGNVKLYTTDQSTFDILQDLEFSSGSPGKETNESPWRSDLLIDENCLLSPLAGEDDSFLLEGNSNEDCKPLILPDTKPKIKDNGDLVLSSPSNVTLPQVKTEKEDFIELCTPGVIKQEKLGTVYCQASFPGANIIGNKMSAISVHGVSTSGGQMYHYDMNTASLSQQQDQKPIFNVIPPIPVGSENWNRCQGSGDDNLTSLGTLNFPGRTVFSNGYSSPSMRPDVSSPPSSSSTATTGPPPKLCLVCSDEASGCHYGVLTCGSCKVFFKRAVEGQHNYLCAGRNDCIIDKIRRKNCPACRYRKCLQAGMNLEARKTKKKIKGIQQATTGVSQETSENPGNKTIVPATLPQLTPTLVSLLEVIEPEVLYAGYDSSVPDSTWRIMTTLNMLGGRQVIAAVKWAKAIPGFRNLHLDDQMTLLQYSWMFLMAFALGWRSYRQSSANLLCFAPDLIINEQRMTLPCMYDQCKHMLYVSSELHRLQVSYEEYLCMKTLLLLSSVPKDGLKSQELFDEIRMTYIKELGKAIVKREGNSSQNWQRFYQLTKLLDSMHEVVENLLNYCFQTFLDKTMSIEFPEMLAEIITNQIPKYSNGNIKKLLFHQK
# Experiment: GR-GFP Redistribution (AID 450;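 active = compounds whose dose series gives a full or clear partial fitted curve of increased nuclear translocation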; note: potency is the fitted concentration of half-maximal effect)
# Settings: U2OS GR-GFP nuclear translocation, laser cytometry, 2 h
row,Compound,Potency
1,CN=C(NC#N)NCCSCc1csc(N=C(N)N)n1,> 46 µM (inactive)
2,COc1ccc(CCN2CCC(Nc3nc4ccccc4n3Cc3ccc(F)cc3)CC2)cc1,> 20.6 µM (inactive)
3,C/C=C(/C(=C/C)c1ccc(O)cc1)c1ccc(O)cc1,> 20.6 µM (inactive)
4,CCn1cc(C(=O)O)c(=O)c2cnc(N3CCCC3)nc21,> 20.6 µM (inactive)
5,COc1cccc2c1C(=O)c1c(O)c3c(c(O)c1C2=O)C[C@@](O)(C(=O)CO)C[C@@H]3O[C@H]1C[C@H](N)[C@H](O)[C@H](C)O1,> 20.6 µM (inactive)
6,CN1CCC(=C2c3ccccc3Sc3ccccc32)CC1,> 20.6 µM (inactive)
7,Oc1c(I)cc(Cl)c2cccnc12,> 20.6 µM (inactive)
8,Oc1c(I)cc(I)c2cccnc12,> 20.6 µM (inactive)
9,NC(=NCCCCCCN=C(N)/N=C(\N)Nc1ccc(Cl)cc1)/N=C(\N)Nc1ccc(Cl)cc1,> 20.6 µM (inactive)
10,CCCCC(=O)O[C@]1(C(=O)CO)CC[C@H]2[C@@H]3CCC4=CC(=O)CC[C@]4(C)[C@H]3[C@@H](O)C[C@@]21C,0.000459 µM (active)
11,CC(=O)O[C@H]1C[C@@H]2CC[C@@H]3[C@H](CC[C@@]4(C)[C@H]3C[C@H]([N+]3(C)CCCCC3)[C@@H]4OC(C)=O)[C@@]2(C)C[C@@H]1[N+]1(C)CCCCC1,> 20.6 µM (inactive)
12,C[C@@H](CN(C)C)CN1c2ccccc2Sc2ccccc21,> 20.6 µM (inactive)
13,c1ccc(-c2ccc(C(c3ccccc3)n3ccnc3)cc2)cc1 (centres undefined),> 20.6 µM (inactive)
14,Nc1cc(Cl)c(NC2=NCCN2)c(Cl)c1,> 46 µM (inactive)
15,CN(C)CCCOc1nn(Cc2ccccc2)c2ccccc12,> 20.6 µM (inactive)
16,CCCCCCC[N+](CC)(CC)CCCCc1ccc(Cl)cc1,> 20.6 µM (inactive)
17,CC(=O)c1ccc2c(c1)N(CCCN1CCC(CCO)CC1)c1ccccc1S2,> 20.6 µM (inactive)

# Target: Glucocorticoid receptor (Homo sapiens) (UniProt P04150)
# Experiment: GR-EFC Redistribution (AID 451; calls by dose curve; note: potency is the fitted concentration of half-maximal effect)
# Settings: CHO-K1 GR-EFC translocation, beta-gal luminescence, 2 h
# How it was run: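 CHO-K1 cells stably expressing nuclear-localized β-gal enzyme acceptor and GR fused C-terminally to the enzyme donor fragment; ligand-driven nuclear translocation restores β-gal by complementation. Compounds titrated up to 46 uM final, 2 h at 37 °C; luminescence read.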
row,Compound,Potency
1,CN=C(NC#N)NCCSCc1csc(N=C(N)N)n1,> 46 µM (inactive)
2,COc1ccc(CCN2CCC(Nc3nc4ccccc4n3Cc3ccc(F)cc3)CC2)cc1,> 20.6 µM (inactive)
3,CCn1cc(C(=O)O)c(=O)c2cnc(N3CCCC3)nc21,> 20.6 µM (inactive)
4,CN1CCC(=C2c3ccccc3Sc3ccccc32)CC1,> 20.6 µM (inactive)
5,Oc1c(I)cc(Cl)c2cccnc12,> 20.6 µM (inactive)
6,CNCC[C@@H](Oc1ccccc1C)c1ccccc1,> 46 µM (inactive)
7,NC(=NCCCCCCN=C(N)/N=C(\N)Nc1ccc(Cl)cc1)/N=C(\N)Nc1ccc(Cl)cc1,> 20.6 µM (inactive)
8,C[C@@H](CN(C)C)CN1c2ccccc2Sc2ccccc21,> 20.6 µM (inactive)
9,Nc1cc(Cl)c(NC2=NCCN2)c(Cl)c1,> 46 µM (inactive)
10,CN(C)CCCOc1nn(Cc2ccccc2)c2ccccc12,> 20.6 µM (inactive)
11,CCCCCCC[N+](CC)(CC)CCCCc1ccc(Cl)cc1,> 20.6 µM (inactive)
12,CC(=O)c1ccc2c(c1)N(CCCN1CCC(CCO)CC1)c1ccccc1S2,> 20.6 µM (inactive)
